Measured values: PubChem BioAssay (Tox21)
“And” between values parts separate entries of the source, which are not always exact repeats. Equal values may be shown once. Results filed as inconclusive are left out. A call without a number means that no potency is given here. The source made the active and inactive calls. Calls come from the whole dose curve; as a rule, active = well fitted cell-killing curve with a large enough effect in the repeat runs; inconclusive = weak or mixed curves, or effect the other way; inactive = flat fitted curve, though single readings scatter.

assay: cAMP Responsive Elements (CRE) small molecule antagonists, cell-based qHTS assay: qHTS cell viability counter screen (AID 2060913); settings: CRE-bla HEK293T viability, CellTiter-Glo luminescence, 5 h; series mostly up to 92.4 µM; note: nearly all actives have a fitted effect of over 40% in size
Excerpt: U.S. Tox21 Program National Center for Advancing Translational Sciences [NCATS] Division of Preclinical Innovation [DPI] U.S. Environmental Protection Agency [EPA] National Institutes of Environmental Health Sciences [NIEHS] National Toxicology Program [NTP] U.S. Food and Drug Administration [FDA] Tox21 Assay Overview: CREB (cyclic-AMP Responsive Element Binding Protein) is a cellular transcription factor. It binds to certain DNA sequences called cAMP Responsive Elements (CRE) and regulates the transcription of the genes. […] This cell line can be used to find agonists/antagonists of the cyclic AMP signaling pathway. The activation of the report gene under culture conditions can be detected by fluorescence intensity. This cell line has been used to screen the Tox21 10K compound library to identify agonists that induce oxidative stress. The cytotoxicity of the Tox21 compound library against the CRE-bla cell line was tested in parallel by measuring the cell viability using CellTiter-Glo assay (Promega, Madison, WI) in the same wells.
Tox21 Assay Protocol Summary: CRE-bla Hek 293T cells were suspended in assay medium (DMEM containing 10% dialyzed FBS, 0.1 mM NEAA, 1 mM sodium pyruvate and 25 mM HEPES) and dispensed at 2,000 cells/4 uL /well into 1536-well black wall/clear bottom plates using a Multidrop Combi (ThermoFisher Scientific, Waltham, MA) dispenser. After the assay plates were incubated at 37 C/5% CO2 for 18 hrs, 23 nL of compounds dissolved in DMSO, positive controls or DMSO only was transferred to the assay plate by a pintool workstation (Kalypsys, San Diego, CA), followed by addition of 1 uL of 1.25uM NKH477 (0.25 uM as final concentration) in assay medium using a Flying Reagent Dispenser (Aurora Discovery, San Diego, CA). The plates were incubated at 37 C and 5% CO2 for 3 hrs. Then 1 uL of LiveBLAzer B/G FRET substrate (Invitrogen, Carlsbad, CA) was added to each well using Bioraptr Flying Reagent Dispenser (FRD, Aurora Discovery, San Diego, CA). The plates were incubated at room temperature for 2 h, then fluorescence intensities were measured using an Envision plate reader (PerkinElmer, Shelton, CT) at Excitation 405nm, Emission 460nm and 530nm. The % activity was determined from the ratio of 460nm/530nm. For cell viability readout that measures cytotoxicity, 4 uL /well of CellTiter-Glo reagent was added into the assay plates using Bioraptr FRD. After 30 min incubation at room temperature, the luminescence intensity in the assay plates was measured using a ViewLux (PerkinElmer, Shelton, CT) plate reader.
Potency is the fitted concentration of half-maximal effect.

SMILES | Potency | viability change, negative = cytotoxic
Nc1ccc([N+](=O)[O-])cc1Cl | inactive | –
COC1=CC(=O)O[C@@H](/C=C/c2ccccc2)C1 | inactive | –
OC[P+](CO)(CO)CO | inactive | –
CCc1cc2c(s1)-n1c(C)nnc1CN=C2c1ccccc1Cl | inactive | –
C=CC(N)=O | inactive | –
CCC(C)(C)c1ccc(O)cc1 | inactive | –
CCCCCCCCCC[N+](C)(C)CCCCCCCCCC | 30.6 µM (active) | –
Oc1ccc(C(c2ccc(O)cc2)(C(F)(F)F)C(F)(F)F)cc1 | inactive | –
O=S(=O)(O)F | inactive | –
COC(=O)COc1ccc(Cl)cc1Cl | inactive | –
O=C1OC(CCN2CCCCC2)OC1(c1ccccc1)c1ccccc1 (stereo not given) | inactive | –
Cc1cccc2sc3nncn3c12 | inactive | –
CC(=O)[O][Pb]([c]1ccccc1)([c]1ccccc1)[c]1ccccc1 | 18 µM (active) | –
O=C(O)COc1cc(Cl)c(Cl)cc1Cl | inactive | –
CC(C)C(=O)OCC(C)(C)C(OC(=O)C(C)C)C(C)C (stereo not given) | inactive | –
CCN(CC)C(=O)/C(Cl)=C(\C)OP(=O)(OC)OC | inactive | –
CC(C)(N)Cc1ccc(Cl)cc1 | inactive | –
COc1cc(CCN)cc(OC)c1OC | inactive | –
O=[N+]([O-])c1cccc2ccccc12 | inactive | –
[O]=[Cr][O][Cr]=[O] | inactive | –

SMILES | Potency | viability change, negative = cytotoxic
CC(O)C#N (stereo not given) | inactive | –
CN(C)C(=S)SSC(=S)N(C)C | 12 µM (active) and 9.69 µM (active) and 7.5 µM (active) | –
C=Cc1cccc(CCl)c1 | inactive | –
CCCCCC[N+](=O)[O-] | inactive | –
S=C=Nc1ccccc1 | inactive | –
CN(C)C(=O)Nc1cccc(C(F)(F)F)c1 | inactive | –
CCCCCCCCCCCCN=C(N)N | – | -6.77% [at 3.27 µM] (inactive)
O=c1[nH]c(=O)n(Cl)c(=O)n1Cl | inactive | –
CCCSP(=S)(OCC)Oc1ccc(Cl)cc1Cl (stereo not given) | inactive | –
CCC(C)C(C)(COC(N)=O)COC(N)=O (stereo not given) | inactive | –
CCCOC(=O)c1cncn1C(C)c1ccccc1 (stereo not given) | inactive | –
Cc1c(F)c(F)c(COC(=O)C2C(/C=C(\Cl)C(F)(F)F)C2(C)C)c(F)c1F (stereo not given) | inactive | –
Nc1c(Br)cc([N+](=O)[O-])cc1[N+](=O)[O-] | inactive | –
c1cc[n+]2c(c1)-c1cccc[n+]1CC2 | inactive | –
CN(C)c1ccc(N(C)C)cc1 | inactive | –
OCCCl | inactive | –
CC(C)(C)c1ccc(CCOc2ncnc3ccccc23)cc1 | inactive | –
CCN(CC)c1c([N+](=O)[O-])cc(C(F)(F)F)c(N)c1[N+](=O)[O-] | 54.5 µM (active) | –
CCOP(=S)(OCC)SCSP(=S)(OCC)OCC | inactive | –
CC(C)(c1ccccc1)c1ccc(O)c(C(C)(C)c2ccccc2)c1 | 42.9 µM (active) and 54.5 µM (active) | –
